Drawing on PubChem BioAssay AID547 (Emory University Molecular Libraries Screening Center, 2006), this text covers luminescence for 25 molecules.

Several values for one entry are separate records, joined by “and”; a condition that tells them apart may be missing. Equal entries are not always repeated. The whole screen tested about 1,300 compounds, of which about 10 (0.8%) were called active. Many of the other results were omitted from the sample, so actives are more common in it than they were. Values without a mark were called inactive. How the calls were made is not given here.

The test concerns the target Chaperone protein DnaK (Escherichia coli (strain K12)) (UniProt P0A6Y8). Nature of the test: blockers of bacterial DnaK function – luminescence, E. coli K12, primary screen (AID 547).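 Further: tested at 10 µM.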 Conditions: DnaK chaperone assay, luminescence read-out; stronger effect = lower value.
As for `Cc1cn([C@H]2C=C[C@@H](CO)O2)c(=O)[nH]c1=O`, the luminescence is 2.9e+06 cps.

On to `O=C1NC(O)=NC1(c1ccccc1)c1ccccc1`, for which the luminescence was 2.6e+06 cps. With `CN(C)C/C=C(/c1ccc(Br)cc1)c1cccnc1`, the luminescence is 1.8e+06 cps. As for `Cc1cc(C)c(NC(=O)C[C@H](CC(=O)O)c2cccc3ccccc23)c(C(=O)N2CCC3(CCCC3)CC2)c1`, the luminescence was 2.4e+06 cps.

`O=S(=O)(NCCNC/C=C/c1ccc(Br)cc1)c1cccc2cnccc12`: the luminescence was 2.4e+06 cps. For `CC(N)C1CCC(C(=O)Nc2ccncc2)CC1` (stereo not given), the luminescence was 2.8e+06 cps.

For `CC1CNCCN1S(=O)(=O)c1cccc2cnccc12` (stereo not given), the luminescence was 3.1e+06 cps and 2.6e+06 cps. The value for `CNC(=O)[C@H]1O[C@@H](n2cnc3c(NCc4ccc(N)cc4)ncnc32)C(O)[C@H]1O` (stereo not given in full) was 2.7e+06 cps. On to `O=C(O)CNC(=O)C(CS)Cc1ccccc1` (stereo not given), for which the luminescence is 2.3e+06 cps. Consider `CNCCNS(=O)(=O)c1cccc2cnccc12`, for which the luminescence is 2.6e+06 cps. As to `C#C[C@]1(O)CC[C@H]2[C@@H]3CCC4=Cc5oncc5CC4(C)[C@H]3CCC21C` (stereo not given in full), the luminescence was 3e+06 cps. With `Cc1ccc(C(=O)O[C@H](C(=O)O)[C@H](OC(=O)c2ccc(C)cc2)C(=O)O)cc1` (tested in a mixture with another compound), the luminescence was 2.5e+06 cps. In the case of `CN1C2CCC1CC(OC(=O)c1c[nH]c3ccccc13)C2` (stereo not given), the luminescence was 2.3e+06 cps.

On to `NCC(O)c1ccc(O)c(O)c1` (stereo not given), for which the luminescence was 2.7e+06 cps. The value for `N#Cc1cc2nc(O)c(O)nc2cc1[N+](=O)[O-]` was 2.8e+06 cps; that for `C[C@H](CS)C(=O)N1CCC[C@H]1C(=O)O` was 2.6e+06 cps; that for `O=C(O)C1CN(CCCP(=O)(O)O)CCN1` (stereo not given) was 2.6e+06 cps. On to `OCCN1CCN(CCCN2c3ccccc3Sc3ccc(C(F)(F)F)cc32)CC1`, for which the luminescence was 2.6e+06 cps. The value for `N[C@@H](Cc1cnc[nH]1)C(=O)O` was 2.9e+06 cps; that for `C[C@H](Cc1ccc(O)c(O)c1)[C@@H](C)Cc1ccc(O)c(O)c1` was 2e+06 cps; that for `C#CC(N)CCC(=O)O` (stereo not given) was 2.7e+06 cps. The figure for `O=c1cc(O)cc(/C=C/c2ccc(O)c(O)c2)o1` is 2.5e+06 cps; for `Cc1cn([C@H]2C[C@@H](N=[N+]=[N-])[C@@H](CO)O2)c(=O)[nH]c1=O` it is 2.8e+06 cps; for `CCN(CC)C(C)C(=O)N1c2ccccc2Sc2ccccc21` (stereo not given) it is 2.4e+06 cps.

`CC(C)OC(=O)C(C)(C)Oc1ccc(C(=O)c2ccc(Cl)cc2)cc1`: the luminescence was 2.9e+06 cps.
